Assay outcomes as filed in PubChem.
Sm TGR block: blocks Schistosoma mansoni thioredoxin glutathione reductase | Q962Y6 | purified TGR, DTNB reduction, TNB absorbance 405 nm | Potency, µM (top dose mostly 114 µM), without a hit: at the top dose activity change, negative = inhibition, hits mostly inhibitors | 3% of 360,000 active; further: potency means the concentration at half of the fitted maximal effect; nearly all actives have a fitted effect of over 60% in size
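Kinetic colorimetric format: TGR-catalysed, NADPH-driven DTNB reduction monitored via TNB absorbance. Enzyme dispensed at 20 nM; compound exposure 15 min at room temperature before reaction start.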
HCMV inh: inhibitors of human cytomegalovirus; HFF cells, HCMV-luciferase reporter, 72 h; stronger effect = lower value; activity change, negative = inhibition, % at 57.5 µM; 4.5% of 410,000 active; in the data active means activity change below about -60%; inconclusive means no clear call, values can overlap the other calls; inactive means above about -39%
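Compounds were evaluated in HFFs infected with an HCMV luciferase reporter virus (MOI 1 PFU/cell). Luciferase in lysates collected 72 h post infection served as the replication measure.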
Pf growth 96h: P. falciparum growth inhibition at 96 hours; 6.9% of 320,000 active; P. falciparum luciferase reporter growth, 96 h; AID 504834; Potency, µM (titrated, usually from 28.7 µM), without a hit: top-dose activity change, negative = inhibition, actives largely listed as inhibitors; further: potency means the concentration at half of the fitted maximal effect
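Compounds incubated with erythrocytes infected by luciferase-expressing P. falciparum (2% hematocrit, 0.05% parasitemia final) for 96 hours, 37 C in 5% CO2. Growth inhibition scored as decreased luciferase luminescence.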
Giardia FBPA inh: blocks Giardia fructose-bisphosphate aldolase activity. Potency, µM (highest dose often 59.6 µM), without a hit: at the highest dose activity, negative = inhibition, actives largely listed as inhibitors. AID 2451. 0.71% of 290,000 active. purified Giardia FBPA; further: potency means the concentration at half of the fitted maximal effect; nearly all actives have a fitted effect of over 55% in size
Target sequence (A8B2U2 whole entry, looked up): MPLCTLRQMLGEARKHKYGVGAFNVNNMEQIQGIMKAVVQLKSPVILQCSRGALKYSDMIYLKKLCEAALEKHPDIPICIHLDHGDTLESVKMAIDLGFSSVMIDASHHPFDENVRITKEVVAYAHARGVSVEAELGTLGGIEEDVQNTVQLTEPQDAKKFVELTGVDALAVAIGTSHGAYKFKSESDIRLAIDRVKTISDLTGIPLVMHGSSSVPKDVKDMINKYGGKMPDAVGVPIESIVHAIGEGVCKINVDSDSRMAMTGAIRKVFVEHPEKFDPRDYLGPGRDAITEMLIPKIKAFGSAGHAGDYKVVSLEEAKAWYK
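40 nM FBPA preincubated 10 min at RT with compound (up to 57.5 uM final), then substrate plus GAPDH/TPI/NAD/arsenate coupling and diaphorase/resazurin added. Fluorescence read after 20 min at RT, 525/598 nm.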
Pf growth 48h: P. falciparum growth inhibition at 48 hours (one generation). 5.9% of 310,000 active. AID 504832. Potency, µM (highest dose often 28.7 µM), without a hit: top-dose activity change, negative = inhibition, hits mostly inhibitors. P. falciparum luciferase growth in erythrocytes, 48 h; further: potency means the concentration at half of the fitted maximal effect
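Read-out is firefly luciferase luminescence from an integrated reporter in P. falciparum, so falling signal marks reduced parasite growth. Infected erythrocytes were at 2% hematocrit and 0.1% parasitemia (final) in Albumax-supplemented RPMI 1640.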
Starred values were filed as active, the others as inactive; i = inactive; ? = inconclusive; nt = no result given; [ ] = another dose, or the depositor's remark. This is a sample that favours compounds with a hit; in the whole collection about 14% have one here. Unless noted, the call rests on the fitted dose curve; in most records, active means well fitted curve in the direction sought with a large enough effect; inconclusive means small, poorly fitted or top-dose-only effect, or another doubt; inactive means no such curve, though single readings can be large; an effect the other way counts as inactive or inconclusive. On the % scale 0 is the no-effect control and ±100 the full control effect.

SMILES | Sm TGR block | HCMV inh | Pf growth 96h | Giardia FBPA inh | Pf growth 48h
O=C(NCc1ccncc1)c1ccc(N2CCCC2)c([N+](=O)[O-])c1 | 9% | -62* | -17% | 0% | 17%
N#CCCn1cc(/C=C2\NC(=S)N(c3ccccc3)C2=O)c(-c2ccc(F)cc2)n1 | nt | -63* | -1% | -9% | ?
COC(=O)C(C(=O)OC)C1O[C@@]23COCCC2(C)C3c2ccccc21 (some centres undefined) | nt | nt | nt | -3%[12.9 µM] | nt
CCOc1ccc(-c2nnn(CC(=O)c3ccc4c(c3)OCCO4)n2)cc1OCC | -2% | -10 | 15µM* | -3% | -11%
CCc1ccccc1NC(=O)Nc1cccn(Cc2ccccc2F)c1=O | -3% | -12 | -16% | -22% | ?
O=C(CC12CC3CC(CC(C3)C1)C2)NCc1ccncc1 | -2% | 14 | -7% | 1% | nt
CCOC(=O)c1cc(-c2ccccc2)sc1NC(=O)CC(C)C | -15% | 13 | 7.4µM* | 2% | ?
O=C(Nc1ccc(C(=O)N2CCOCC2)cc1)c1cc(-c2cccnc2)nc2ccc(Br)cc12 | 14% | -107* | 40% | -6% | ?
O=C(COC(=O)COc1cccc(C(F)(F)F)c1)NC(=O)NC1CCCCC1 | 1% | -22 | -4% | nt | 2%
CN(C)c1ccc(C2C3C(=O)N(c4ccc(C(=O)O)cc4)C(=O)C3ON2c2ccccc2)cc1 (centres undefined) | -3% | 6 | 0% | -2% | 33%
CN1CCc2c(sc(/N=C/c3c[nH]c4ccccc34)c2C(N)=O)C1 | 7% | -2 | 3.7µM* | ? | 4.1µM*
C/C(CC(C)C)=N/Nc1ccc([N+](=O)[O-])cc1[N+](=O)[O-] | 0% | -17 | 2% | 2% | 2%
Cc1ccc(S(=O)(=O)N2CCOCC2)cc1C(=O)Nc1ccc(N2CCCCCC2)cc1 | 1% | -64* | ? | nt | ?
O=C(NCc1cccs1)c1nn(-c2ccccc2F)nc1CO | -2% | -66* | nt | nt | nt
O=C(Cn1cc[n+](CC(=O)c2ccccc2)c1)c1ccccc1 | 12% | 43 | ? | 12% | 1µM*
Cc1ccc(CN2CCNC(=O)C2CC(=O)N(C)C2CCCCC2)cc1 (centres undefined) | 45µM* | -1 | -5% | nt | ?
Cc1nc2scc(-c3cccs3)c2c(=O)n1-n1cccc1 | 2% | ? | 43% | 1% | ?
CCC(=O)NC(=S)Nc1ccc(NC(=O)c2ccco2)cc1 | -30% | 0 | ? | 4% | ?
Cc1cc(C)cc(NC(=O)NCc2c(-c3ccccc3)noc2C)c1 | -8% | 22 | ? | 1% | ?
CCOc1ccc2oc(C(=O)NCC(c3ccco3)N(C)C)c(C)c2c1 (centres undefined) | 3% | -5 | ? | nt | 0%
Cc1nnc(SCc2cc(=O)oc3ccc4ccccc4c23)n1Cc1ccccc1 | -19% | 0 | -13% | -10% | 1%
CN(C)C(=O)O/N=C(\N)COc1ccc(C(C)(C)C)cc1 | 6% | -100* | 12µM* | 4% | 6.6µM*
CC1CC(C)C(=O)C(C(CC2CC(=O)NC(=O)C2)OC(=O)CC(=O)c2ccccc2)C1 (centres undefined) | nt | -98* | nt | nt | nt
COc1ccc(NC(=O)CS(=O)c2ccc(F)cc2)cc1 (centres undefined) | 3% | 2 | 42% | nt | 91%
CC1CCCC(C)N1C(=O)Cn1c(SCC(=O)Nc2ccc3c(c2)OCO3)nc2ccccc21 (centres undefined) | 0% | ? | 13µM* | 0% | ?
SMILES | Sm TGR block | HCMV inh | Pf growth 96h | Giardia FBPA inh | Pf growth 48h
CCN(c1cccc(C)c1)S(=O)(=O)c1ccc2c(c1)N(C(C)=O)CCS2 | -1% | -70* | 9% | nt | -17%
CCOc1ccccc1NC(=O)c1cc2c(=O)[nH]c3ccccc3c2s1 | 4% | 7 | nt | nt | nt
c1ccc(-c2onc(-c3ccco3)c2-c2ccc3c(c2)OCO3)cc1 | 50µM* | 14 | 13µM* | -8% | ?
OC(c1ccccc1)(c1ccccc1)C1CCN(CCCOc2cccc(C(F)(F)F)c2)CC1 | nt | -66* | nt | nt | nt
CCOc1ccc(CCNC(=O)C2CC(=O)N(CCc3ccccc3)C2)cc1OCC (centres undefined) | 1% | -72* | ? | -4% | -2%
COc1cc(C2C3=C(COC3=O)OC(C)(C)Oc3cc4c(cc32)OCO4)cc(OC)c1OC (centres undefined) | nt | -80* | nt | nt | nt
O=C(/C=C/c1ccc(OCCCF)cc1)NCc1cccc(Cl)c1 | 15% | 33 | ? | 0% | ?
Cn1cc(C(=O)NS(=O)(=O)Nc2ccc(Br)cc2)c2ccccc21 | 0% | 25 | ? | nt | -8%
CCOC(=O)c1cccc(C2=CC(=O)CC(C)(C)C2)c1 | -1% | 4 | ? | nt | -15%
O=C(CN1C(=O)C2CC=CCC2C1=O)Nc1ccc(F)cc1F (centres undefined) | -3% | 1 | 5% | nt | -10%
CN(c1ccc(F)cc1)S(=O)(=O)N1CCCC(C(=O)NCCc2ccccc2)C1 (centres undefined) | -13% | 12 | nt | nt | nt
Cc1cc(=O)[nH]c(SCC(=O)N2C(C)CCCC2C)n1 (centres undefined) | -4% | 14 | -3% | nt | 10%
CC(C)C[C@@H](COCc1cccc(Cl)c1)N1CCN(C(=O)c2ccc(C(F)(F)F)cc2)CCC1=O | nt | -16 | nt | nt | nt
C#C[C@@]1(O)CC[C@@H]2[C@@H]3CCC4=CC(=O)CC[C@@H]4[C@H]3CC[C@]21CC | nt | nt | nt | 2%[21.7 µM] | nt
COc1ccc(N2CCN(CC(O)COc3ccccc3C(C)(C)C)CC2)cc1 (centres undefined) | 1% | -5 | nt | nt | nt
O=c1[nH]cnc2scc(-c3ccccc3)c12 | 8% | -34 | -20% | -6% | 2.6µM*
C#CCOc1ccc(C2C3=C(CC(C)(C)CC3=O)N(CC(=O)O)C3=C2C(=O)CC(C)(C)C3)cc1OC | 35µM* | -3 | ? | -6% | -2%
COc1ccccc1NS(=O)(=O)c1cccc(NC(=O)c2sc3ccccc3c2Cl)c1 | -2% | -68* | -20% | -3% | 12µM*
COC(=O)c1ccccc1S(=O)(=O)N1CCc2nc(COc3ccccc3)c3c(c2C1)CO[C@@H](C)C3 | nt | nt | nt | 6%[12.9 µM] | nt
COc1ccc2cc3c(N)nn(C(=O)Cc4ccc(Cl)cc4)c3nc2c1 | 0% | -67* | -5% | -2% | nt
COc1ccccc1/C=C/C(=O)NC(=S)NCC1CCCO1 (centres undefined) | -26% | -62* | ? | -10% | ?
CCOC(=O)c1c(/C=N/Nc2ccccc2)c2sc(C)cc2n1C | 22µM* | nt | ? | nt | 9.3µM*
Cc1ccc2c(c1)N(S(=O)(=O)c1ccc3c(c1)NC(=O)CC(=O)N3)CCO2 | 3% | ? | 8.3µM* | 5% | 7%
CCOC(=O)c1ccc(N2C(=O)c3n[nH]c(-c4cccs4)c3C2c2ccc(CC)cc2)cc1 (centres undefined) | 12% | -99* | nt | nt | nt
Cc1ccc(-n2ncc3c2CCCC3NC(=O)c2ccoc2)cc1C (centres undefined) | 4% | ? | ? | -10% | ?
Nc1c(-c2cccc([N+](=O)[O-])c2)nc2ccccn12 | -1% | 59 | 0% | -24% | 142%
COC(=O)c1ccc(NC(=S)NC2CC2)cc1 | 16µM* | 25 | ? | 2% | 35%
